# An excerpt weighted towards active compounds, which were near 7.2% of everything screened.
# RE007 growth inh: qHTS Assay for Inhibitors of the HIV-1 protein Vpr | S. pombe RE007 Vpr strain, BacTiter-Glo ATP luminescence, 24 h | Potency, µM (doses to about 92.2 µM), for the others: at the top dose activity change, negative = less growth, actives largely listed as inhibitors | 360,000 tested, 0.21% active; active = well fitted falling curve with a large enough effect; inconclusive = small, poorly fitted or top-dose-only effect; inactive = no such curve, though single readings can be large or run the other way; also: nearly all actives have a fitted effect of over 50% in size
#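 Fission yeast RE007 carrying one integrated HIV-1 vpr copy, seeded at OD 0.01 in PMG+AL medium with 23 nL pinned compound. Grown 24 h at 30 degrees; viability read by BacTiter-Glo luminescence after 5 min.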
# HCV inhibitor: qHTS Assay for Inhibitors of Hepatitis C Virus (HCV) | Huh7.5.1 HCVcc-Cre infection, luciferase reporter, 44 h | Potency, µM (top dose mostly 41.8 µM), for inactives: top-dose activity change, negative = inhibition, actives largely listed as inhibitors | 340,000 tested, 3.4% active | AID 651820, 2012
#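 Reporter virus HCVcc-Cre (~0.5 moi) infects cells exposed to compound; seeding density 1,000 cells/well with 4 h settling beforehand. Luminescence, 15 sec read, taken 44 h post-infection following a 15 min RT substrate incubation.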
# Lassa entry inh: qHTS for Inhibitors of binding or entry into cells for Lassa Virus | Lassa virus pseudotype entry inhibition, cell reporter | Potency, µM (titrated, usually from 37.9 µM), inactives show at the highest dose activity change, negative = inhibition, hits mostly inhibitors | 300,000 tested, 1.2% active | AID 540256, 2011; calls by dose curve; tested in HEK293 cells; also: nearly all actives have a fitted effect of over 50% in size
# MARV entry inh: qHTS for inhibitors of binding or entry into cells for Marburg Virus; AID 540276, 2011; Marburg virus pseudotyped entry inhibition, cell reporter; Potency, µM (doses to about 37.8 µM), for the others: at the top dose activity change, negative = inhibition, most hits filed as inhibitors; 300,000 tested, 1.8% active; calls by dose curve; tested in HEK293 cells
# Sm TGR block: qHTS Assay for the Inhibitors of Schistosoma Mansoni Peroxiredoxins; 360,000 tested, 3% active; Schistosoma mansoni thioredoxin glutathione reductase (TGR), Q962Y6; purified TGR, DTNB reduction, TNB absorbance 405 nm; Potency, µM (highest dose often 114 µM), inactives show top-dose activity change, negative = inhibition, usual class: inhibitors; AID 485364, 2010; also: nearly all actives have a fitted effect of over 60% in size
#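 TGR 20 nM + NADPH 100 uM (dispensed conc.), cpd preinc 15 min RT; start with NADPH (500 uM addition) then DTNB (15 mM addition). Kinetic TNB absorbance, 405 nm filter. Four-parameter Hill fit across titration.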
# FMDV inh: High Throughput Screening for Foot and Mouth Disease Virus Antivirals. FMDV antiviral cell-based qHTS. Potency, µM (top dose mostly 57.9 µM), without a hit: top-dose activity change, negative = inhibition, usual class: inhibitors. 410,000 tested, 1.2% active. AID 1159524, 2015; calls by dose curve; tested in HEK293T cells; also: read-out not given here; nearly all actives have a fitted effect of over 45% in size
# Active calls of the source: *; ? = inconclusive; / = not tested or not shown; [ ] = remark or other dose. Unless noted, calls follow the shape of the dose curve; as a rule, active = well fitted curve in the direction sought with a large enough effect; inconclusive = small, poorly fitted or top-dose-only effect, or another doubt; inactive = no such curve, though single readings can be large; an effect the other way counts as inactive or inconclusive. % is scaled to controls: 0 for no effect and ±100 for the full control effect; potency is read from the fitted curve at half-maximal effect.
SMILES,RE007 growth inh,HCV inhibitor,Lassa entry inh,MARV entry inh,Sm TGR block,FMDV inh
Cc1cc(NC(=O)CCc2nc3cccnc3n2-c2ccccc2)ccc1Br,/,/,?,?,-3.7%,?
COc1cc(NC(=O)N2CCN(c3cc(-c4noc(C)n4)ccc3C)CC2)cc(OC)c1OC,/,/,-1.3%[46.1 µM],/,0.1%,-2.0%
O=C(Cn1nnc(-c2ccccc2F)n1)OCC(=O)c1ccccc1,-1.7%,9.8%,-2.2%,-16.3%[46.1 µM],0.794µM*,-6.7%
OCC1(Cc2ccc(F)cc2)CCCN(Cc2ccc(F)cc2Cl)C1 (configuration not stated),-29.2%,16.1%,?,?,-5.3%,?
CCOC(=O)CSc1nc2c(c(=O)[nH]c(=O)n2C)n1Cc1ccccc1,6.0%,2.82µM*,/,/,-4.5%,-18.0%
CC(C)CCCC(C)NC(=O)c1cc(S(=O)(=O)N2CCCCC2)ccc1N1CCOCC1 (configuration not stated),1.2%,11.2µM*,/,/,-4.9%,-20.8%
OC1CCN(Cc2ccc3c(c2)CN(C/C=C/c2ccco2)CCO3)CC1,/,/,/,/,/,-6.0%
COc1ccc(C(C)=O)cc1COC(=O)CCCN1C(=O)c2ccccc2C1=O,-10.9%,8.5%,2.5%[46.1 µM],6.4%[46.1 µM],8.91µM*,-9.5%
Cc1ccc(C(=O)Nc2ccccc2SCC2CSc3nc4ccccc4c(=O)n32)cc1 (configuration not stated),9.4%,-8.6%,7.08µM*,3.16µM*,10.8%,-13.3%
COc1ccc(-c2nc(C(=O)NCC3CCCO3)cc3c2[nH]c2ccccc23)cc1 (configuration not stated),-0.2%,3.55µM*,/,/,3.3%,?
Cc1c(C(=O)NCc2ccc(F)cc2)oc2ccc(S(=O)(=O)N3CCCCC3)cc12,/,/,?,/,9.3%,?
COc1ccc(Cl)cc1NC(=O)CN(C1CCCCC1)S(C)(=O)=O,-11.5%,4.47µM*,11.7%,-11.5%,14.5%,?
CC1(C)Cc2c(sc(NC(=O)c3ccccc3)c2C(=O)O)CO1,-8.2%,-20.1%,?,?,/,9.4%
CC(C)C(=O)Nc1ccc(N2CCN(c3ccc(F)cc3)CC2)cc1,3.7%,3.7%,16.3%[46.1 µM],9.4%[46.1 µM],-0.1%,-7.2%
COc1cccc(-c2nc(CS(=O)CC(=O)NCCc3ccccc3)c(C)o2)c1 (configuration not stated),1.2%,-1.8%,/,/,20µM*,18.7%
COc1cccc(CNC(=O)CN2C(=O)CSc3c2c(C)nn3-c2ccccc2)c1,/,/,-20.2%[46.1 µM],/,1.6%,47.6%
Nc1nc2c(s1)CCc1c-2cnn1-c1ccccc1,/,?,/,/,2.82µM*,0.0%
CCOC(=O)c1c(NC(=O)c2cccs2)sc2c1CC(C)(C)OC2,-4.6%,7.94µM*,-10.8%,?,10.3%,?
COc1ccc(Br)c(C(=O)Nc2nc3ccccc3[nH]2)c1,2.8%,17.2%,4.8%[46.1 µM],?,-32.9%,31.7%
Cc1ccc(S(=O)(=O)N(C)c2ccc(C(=O)Nc3ccc(C)cn3)cc2)cc1,10.3%,5.01µM*,?,?,-7.7%,?
CC(C)N(C(=O)Cn1cc(S(=O)(=O)Cc2ccc(Br)cc2)c2ccccc21)C(C)C,/,/,13.4%[46.1 µM],/,2.3%,1.5%
CCOc1ccc(N2CC(NC(=O)C3CC3)CC2=O)cc1 (configuration not stated),/,/,13.8%[46.1 µM],/,1.5%,-9.2%
O=C(CSc1ncc2c(n1)-c1cc(Cl)ccc1N(Cc1ccccc1)S2(=O)=O)NCc1ccccc1,/,/,-14.3%[46.1 µM],/,3.3%,-10.5%
